# Data from PubChem BioAssay (NCATS).
# Where “and” joins values, the source holds several entries; their conditions need not be identical. Equal values may be shown once. Results filed as inconclusive are left out. A call without a number means that no potency is given here. Calls of active or inactive are those of the source. Unless noted, calls come from the whole dose curve; as a rule, active = well fitted curve in the direction sought with a large enough effect; inconclusive = small, poorly fitted or top-dose-only effect, or another doubt; inactive = no such curve, though single readings can be large; an effect the other way counts as inactive or inconclusive.
# Assay: Cytotoxicity counterscreen for NFkB agonists and antagonists (AID 624476);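 note: cells exposed to compound for 48 hours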
# Settings: NFkB reporter cell line viability counterscreen; series mostly up to 46.1 µM
row,SMILES,Potency
1,CNC(=O)N1N=C(c2ccc(N)cc2)c2cc3c(cc2CC1C)OCO3 (stereo unspecified),inactive
2,Cn1cc(C2=C(c3cn(C4CCN(Cc5ccccn5)CC4)c4ccccc34)C(=O)NC2=O)c2ccccc21,inactive
3,COc1ccc(C(=O)c2c(C)n(CCN3CCOCC3)c3ccccc23)cc1,inactive
4,COC1(CS(=O)c2ccccc2)CCN(CCc2c[nH]c3ccc(F)cc23)CC1 (stereo unspecified),inactive
5,CC(O)(CS(=O)(=O)c1ccc(F)cc1)C(=O)Nc1ccc(C#N)c(C(F)(F)F)c1 (stereo unspecified),inactive
6,Cn1c(CCCC(=O)O)nc2cc(N(CCCl)CCCl)ccc21,inactive

# Assay: qHTS Assay for Identification of Small Molecule Agonists for NFkB Signaling Pathway. (AID 624478);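 note: compounds tested together with TNF alpha at its EC50 of 10 pM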
# Settings: NFkB pathway reporter cell assay, agonist mode, cells co-stimulated with 10 pM TNF alpha; series mostly up to 46.1 µM
# Procedure, shortened: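 Activators were sought in reporter cells stimulated at the TNF alpha EC50 (10 pM final). Compound and cytokine were co-incubated 5 hours at 37 C before beta-lactamase substrate detection by dual-emission fluorescence.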
row,SMILES,outcome
1,COC[C@H]1OC(=O)c2coc3c2[C@@]1(C)C1=C(C3=O)C2CCC(=O)[C@@]2(C)C[C@H]1OC(C)=O (stereo partly specified),inactive
2,CNC(=O)N1N=C(c2ccc(N)cc2)c2cc3c(cc2CC1C)OCO3 (stereo unspecified),inactive
3,Cn1cc(C2=C(c3cn(C4CCN(Cc5ccccn5)CC4)c4ccccc34)C(=O)NC2=O)c2ccccc21,inactive
4,COc1ccc(C(=O)c2c(C)n(CCN3CCOCC3)c3ccccc23)cc1,inactive
5,COC1(CS(=O)c2ccccc2)CCN(CCc2c[nH]c3ccc(F)cc23)CC1 (stereo unspecified),inactive
6,CC(O)(CS(=O)(=O)c1ccc(F)cc1)C(=O)Nc1ccc(C#N)c(C(F)(F)F)c1 (stereo unspecified),inactive
7,Cn1c(CCCC(=O)O)nc2cc(N(CCCl)CCCl)ccc21,inactive

# Assay: qHTS Assay for Identification of Small Molecule Antagonists for NFkB Signaling Pathway. (AID 624479; calls by dose curve; note: potency is the fitted concentration of half-maximal effect)
# Settings: NFkB pathway reporter cell assay, antagonist mode; series mostly up to 38.3 µM
row,SMILES,Potency
1,COC[C@H]1OC(=O)c2coc3c2[C@@]1(C)C1=C(C3=O)C2CCC(=O)[C@@]2(C)C[C@H]1OC(C)=O (stereo partly specified),13.3 µM (active)
2,CNC(=O)N1N=C(c2ccc(N)cc2)c2cc3c(cc2CC1C)OCO3 (stereo unspecified),inactive
3,Cn1cc(C2=C(c3cn(C4CCN(Cc5ccccn5)CC4)c4ccccc34)C(=O)NC2=O)c2ccccc21,6.68 µM (active)
4,COc1ccc(C(=O)c2c(C)n(CCN3CCOCC3)c3ccccc23)cc1,inactive
5,COC1(CS(=O)c2ccccc2)CCN(CCc2c[nH]c3ccc(F)cc23)CC1 (stereo unspecified),inactive
6,CC(O)(CS(=O)(=O)c1ccc(F)cc1)C(=O)Nc1ccc(C#N)c(C(F)(F)F)c1 (stereo unspecified),inactive
7,Cn1c(CCCC(=O)O)nc2cc(N(CCCl)CCCl)ccc21,inactive

# Assay: Cell Proliferation Assay against the HBL1 Cell Line (AID 651646);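 note: cells exposed to compound for 48 h before reading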
# Settings: HBL1 DLBCL cells; at 46.1 µM (top of the series)
# Procedure, shortened: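 HBL1, 500 cells/well, RPMI no phenol red + 5% FBS; cpd pinned, 48 h 37C/5% CO2; CellTiter-Glo, 15 min RT, luminescence. % activity: DMSO = 100%, bortezomib 9.2 uM final = 0%.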
row,SMILES,"viability, percent of control"
1,COC[C@H]1OC(=O)c2coc3c2[C@@]1(C)C1=C(C3=O)C2CCC(=O)[C@@]2(C)C[C@H]1OC(C)=O (stereo partly specified),61.7%
2,CNC(=O)N1N=C(c2ccc(N)cc2)c2cc3c(cc2CC1C)OCO3 (stereo unspecified),20%
3,Cn1cc(C2=C(c3cn(C4CCN(Cc5ccccn5)CC4)c4ccccc34)C(=O)NC2=O)c2ccccc21,33.2%
4,COc1ccc(C(=O)c2c(C)n(CCN3CCOCC3)c3ccccc23)cc1,50.4%
5,COC1(CS(=O)c2ccccc2)CCN(CCc2c[nH]c3ccc(F)cc23)CC1 (stereo unspecified),108%
6,CC(O)(CS(=O)(=O)c1ccc(F)cc1)C(=O)Nc1ccc(C#N)c(C(F)(F)F)c1 (stereo unspecified),95.3%
7,Cn1c(CCCC(=O)O)nc2cc(N(CCCl)CCCl)ccc21,108%

# Assay: Cell Proliferation Assay against the TMD8 Cell Line (Caspase readout at 16 hrs) (AID 651712); note: potency is the fitted concentration of half-maximal effect
# Settings: TMD8 lymphoma cells, caspase activation luminescence; series mostly up to 46.1 µM
# Procedure, shortened: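 Caspase-Glo luminescence after 16 h compound exposure of TMD8 cells, 37 °C, 5% CO2. Medium: RPMI without phenol red, 5% FBS. Normalisation: DMSO = 0%, bortezomib 9.2 uM final = 100%.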
row,SMILES,Potency
1,CNC(=O)N1N=C(c2ccc(N)cc2)c2cc3c(cc2CC1C)OCO3 (stereo unspecified),18.7 µM (active)
2,Cn1cc(C2=C(c3cn(C4CCN(Cc5ccccn5)CC4)c4ccccc34)C(=O)NC2=O)c2ccccc21,16.6 µM (active)
3,COc1ccc(C(=O)c2c(C)n(CCN3CCOCC3)c3ccccc23)cc1,20.9 µM (active)
4,COC1(CS(=O)c2ccccc2)CCN(CCc2c[nH]c3ccc(F)cc23)CC1 (stereo unspecified),inactive
5,CC(O)(CS(=O)(=O)c1ccc(F)cc1)C(=O)Nc1ccc(C#N)c(C(F)(F)F)c1 (stereo unspecified),inactive
6,Cn1c(CCCC(=O)O)nc2cc(N(CCCl)CCCl)ccc21,inactive

# Assay: Cell Proliferation Assay against the TMD8 Cell Line (Caspase readout at 8 hrs) (AID 651713); note: potency is the fitted concentration of half-maximal effect
# Settings: TMD8 lymphoma cells, caspase activation luminescence; series mostly up to 46.1 µM
# Procedure, shortened: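 Caspase 3/7 activation in ABC DLBCL TMD8 cells is measured by luminescence after an 8 h compound exposure at 37C. Relative light units are scaled between DMSO (0%) and 9.2 uM final bortezomib (100%).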
row,SMILES,Potency
1,COC[C@H]1OC(=O)c2coc3c2[C@@]1(C)C1=C(C3=O)C2CCC(=O)[C@@]2(C)C[C@H]1OC(C)=O (stereo partly specified),23.5 µM (active)
2,CNC(=O)N1N=C(c2ccc(N)cc2)c2cc3c(cc2CC1C)OCO3 (stereo unspecified),inactive
3,COc1ccc(C(=O)c2c(C)n(CCN3CCOCC3)c3ccccc23)cc1,26.4 µM (active)
4,COC1(CS(=O)c2ccccc2)CCN(CCc2c[nH]c3ccc(F)cc23)CC1 (stereo unspecified),inactive
5,CC(O)(CS(=O)(=O)c1ccc(F)cc1)C(=O)Nc1ccc(C#N)c(C(F)(F)F)c1 (stereo unspecified),inactive
6,Cn1c(CCCC(=O)O)nc2cc(N(CCCl)CCCl)ccc21,inactive

# Assay: qHTS assay for small molecule agonists of the antioxidant response element (ARE) signaling pathway (AID 651741; active = well fitted activation curve with a large enough effect in the signal ratio; the % refers to the signal ratio)
# Settings: HepG2 ARE-bla reporter, beta-lactamase FRET ratio, 16 h; series mostly up to 96 µM
# Procedure, shortened: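 Stably integrated ARE-beta-lactamase reporter HepG2 cells; 16 h compound incubation, 37 C; LiveBLAzer FRET substrate 2 h at room temperature; fluorescence intensity.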
row,SMILES,Potency
1,Nc1ccncc1,inactive
2,NCC(O)c1ccc(O)cc1 (stereo unspecified),inactive
3,CCCC(C)(COC(N)=O)COC(=O)NC(C)C (stereo unspecified),inactive
4,CNCC(O)c1ccc(O)cc1 (stereo unspecified),inactive

# Assay: qHTS assay for small molecule activators of the p53 signaling pathway (AID 651743; active = well fitted activation curve with a large enough effect in the signal ratio, not every such curve was filed as active; the % refers to the signal ratio)
# Settings: HCT-116 p53RE-bla, beta-lactamase FRET ratio, 16 h; activation: stronger effect = higher value
# Procedure, shortened: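 Following 16 hours of compound exposure at 37 C, HCT-116 cells bearing the p53RE-bla reporter were loaded with LiveBLAzer B/G FRET substrate for 2 hours at room temperature and fluorescence intensity was recorded.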
row,SMILES,activation
1,Nc1ccncc1,2.37% (inactive)
2,NCC(O)c1ccc(O)cc1 (stereo unspecified),-5.43% (inactive)
3,CCCC(C)(COC(N)=O)COC(=O)NC(C)C (stereo unspecified),1.85% (inactive) and -3% (inactive)
4,CNCC(O)c1ccc(O)cc1 (stereo unspecified),-2.83% (inactive)

# Assay: qHTS assay for small molecule activators of the nuclear factor-kappa B (NF-kB) signaling pathway (AID 651749; active = well fitted activation curve with a large enough effect in the signal ratio; the % refers to the signal ratio)
# Settings: NF-kB-bla ME-180 cells, beta-lactamase FRET ratio, 16 h; stronger effect = higher value
# Procedure, shortened: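 In this qHTS format, compounds acting as activators increase NF-kB-driven beta-lactamase in ME-180 cells, measured as disrupted FRET after 16 hr exposure at 37C and 5% CO2.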
row,SMILES,activation
1,C=C(C)[C@H]1Cc2c(ccc3c2O[C@@H]2COc4cc(OC)c(OC)cc4[C@@H]2C3=O)O1,7.78% (inactive)
2,Nc1ccncc1,-0.507% (inactive)
3,NCC(O)c1ccc(O)cc1 (stereo unspecified),-2.66% (inactive)
4,CNCC(O)c1ccc(O)cc1 (stereo unspecified),-1.11% (inactive)
